PubChem BioAssay (Tox21)
Several values for one entry are separate records, joined by “and”; a condition that tells them apart may be missing. Equal values may be shown once. Inconclusive results are not listed. Activity calls are given as the source filed them. Calls follow the shape of the full dose curve.

assay: qHTS assay to identify small molecule antagonists of the sonic hedgehog signaling (Shh) pathway (AID 1259369); conditions: NIH/3T3 Gli1-Luc reporter, Shh antagonist, luminescence 24 h; series mostly up to 42.5 µM; activity change, negative = inhibition: at the top concentration; also: nearly all actives have a fitted effect of over 45% in size
Excerpt: U.S. Tox21 Program National Center for Advancing Translational Sciences [NCATS] NIH Chemical Genomics Center [NCGC] U.S. Environmental Protection Agency [EPA] National Institutes of Environmental Health Sciences [NIEHS] National Toxicology Program [NTP] U.S. Food and Drug Administration [FDA] Tox21 Assay Overview: The sonic hedgehog (Shh) pathway is essential for normal embryonic development. Dysregulation of the Shh pathway can cause severe developmental defects in organs. Therefore chemicals that interfere with the pathway are potential developmental toxicants. A cell line designated 3T3Gli1-Luc (DMB/OARSA/CFSAN/FDA, Laurel, MD), a NIH/3T3 derived clone containing stably integrated Gli1-Luc reporter is used to detect chemical interference of the Shh pathway, by changes in the expression of the firefly Luc gene under the control of the Gli1 transcriptional response element. This cell line was used to screen Tox21 libraries for identifying and prioritizing the potential developmental toxicants that interfere Shh pathway. Conditioned medium-stimulated mode was used to screen for chemicals inhibiting Shh signaling.
Tox21 Assay Protocol Summary: 3T3 Gli1-Luc cells were dispensed at 2,000 per well in 5uL of culture medium into white solid bottom 1536-well plates (Greiner Bio-One, Monroe, NC) using a Multidrop Combi (Thermo Scientific, Waltham, MA) dispenser. The assay plates were incubated at 37 C and 5% CO2 for 4hr, and then 23nL of compounds dissolved in DMSO and positive control were transferred using a Pintool station (Wako, San Diego, CA). The compound transfer was followed by the addition of 1ul conditioned medium or assay buffer using two separate tips of Flying Reagent Dispenser (FRD, Aurora Discovery, San Diego, CA). The assay plates were incubated at 37C and 5% CO2 for 24hr. For luciferase read, 4uL of Amplite Luciferase reporter gene assay reagent (AAT Bioquest, Inc. Sunnyvale, CA) was added to each well of the assay plates using FRD and incubated at room temperature for 30min. The luminescence signal was measured using a ViewLux plate reader (Perkin Elmer, Shelton, CT).
% is scaled to controls: 0 for no effect and ±100 for the full control effect; potency is read from the fitted curve at half-maximal effect.

SMILES | activity change, negative = inhibition | Potency
CCc1ccc(O)c(OC)c1 | 15.8% [at 92.4 µM] (inactive) | –
C[C@](N)(Cc1ccc(O)cc1)C(=O)O | 37.1% [at 8.39 µM] (inactive) | –
CCCCNC(=O)NCCCC | 0.317% [at 92.4 µM] (inactive) | –
Cn1c(N)c(N=O)c(=O)n(C)c1=O | 11.4% [at 92.4 µM] (inactive) | –
O=C(O)Cc1ccc(CCNS(=O)(=O)c2ccc(Cl)cc2)cc1 | -6.63% (inactive) | –
O=C1CC2CC1C1CCCC21 (stereo not given) | 6.12% [at 92.4 µM] (inactive) | –
COc1ccc2c(c1)c(CC(=O)OCC(=O)O)c(C)n2C(=O)c1ccc(Cl)cc1 | 22.1% (inactive) | –
OCCOc1ccc(OCCO)cc1 | 25.8% [at 92.4 µM] (inactive) | –
NCCCNCCSP(=O)(O)O | 21.5% [at 8.39 µM] (inactive) | –
CC(C)(c1ccc(O)cc1)c1ccc(O)cc1 | – | 38.1 µM (active) and 19.7 µM (active)
CC(=O)OC/C=C(\C)CC/C=C(\C)CCC=C(C)C | 4.93% [at 92.4 µM] (inactive) | –
CC(C(=O)O)c1ccc(CC2CCCC2=O)cc1 (stereo not given) | 14.1% (inactive) | –
CCC(C)S (stereo not given) | 17.6% [at 3.27 µM] (inactive) | –
CC(=O)CC(C)C | 7.59% [at 92.4 µM] (inactive) | –
O=Cc1cccc([N+](=O)[O-])c1 | 4.41% [at 92.4 µM] (inactive) | –
NC(=O)c1ccc([N+](=O)[O-])cc1 | 17.8% [at 92.4 µM] (inactive) | –
CCCc1cc(C(N)=S)ccn1 | 2.59% (inactive) | –
CCN(Cc1ccncc1)C(=O)C(CO)c1ccccc1 (stereo not given) | 26.1% (inactive) | –
OCCCC1CCCCC1 | 9.88% [at 92.4 µM] (inactive) | –
CC(C)c1cc2c(cc1S(=O)(=O)O)[C@@]1(C)CCC[C@@](C)(C(=O)O)[C@@H]1CC2 | 24.4% (inactive) | –

SMILES | activity change, negative = inhibition | Potency
C[C@H]1C[C@@H](O)CC(C)(C)C1 | 1.38% [at 92.4 µM] (inactive) | –
C=COCC1CCC(CO)CC1 (stereo not given) | 24.7% [at 92.4 µM] (inactive) | –
CCCCCSCCCCC | -10% [at 92.4 µM] (inactive) | –
c1ccc(CC2=NCCN2)cc1 | 17.5% (inactive) | –
CCN1CCC[C@H]1CNC(=O)c1cc(S(N)(=O)=O)ccc1OC | 10.4% (inactive) | –
Nc1c[n+](N2CCOCC2)no1 | 20.5% (inactive) | –
N=C(N)c1ccc2cc(OC(=O)c3ccc(N=C(N)N)cc3)ccc2c1 | 7.85% (inactive) | –
N#Cc1ccc(C2CCCc3cncn32)cc1 (stereo not given) | 9.11% (inactive) | –
c1cnc(N2CCN(Cc3ccc4c(c3)OCO4)CC2)nc1 | -11.4% (inactive) | –
COC(=O)CCSCCC(=O)OC | 17.4% [at 92.4 µM] (inactive) | –
CCCCCOC(=O)CCCCC | 17.2% [at 92.4 µM] (inactive) | –
CC(C[N+](C)(C)C)OC(N)=O (stereo not given) | 30.1% (inactive) | –
N[C@H](C(=O)O)c1ccc(O)cc1 | 17.6% [at 19 µM] (inactive) | –
CCC(=O)OC(C)c1ccccc1 (stereo not given) | 33.1% [at 92.4 µM] (inactive) | –
Cc1cc2c(cc1S(N)(=O)=O)S(=O)(=O)CCC2 | 20.6% (inactive) | –
O=C(O)COc1nn(Cc2ccccc2)c2ccccc12 | 4.02% (inactive) | –
O=C(c1ccccc1)C1CCCCC1 | 2.59% [at 92.4 µM] (inactive) | –
CCOC(=O)CC(C)=O | 0% [at 92.4 µM] (inactive) | –
CCOC(=O)C(=O)OCC | 37.5% [at 92.4 µM] (inactive) | –
CN(C(=O)c1c(O)c2ccccc2n(C)c1=O)c1ccccc1 | 17.1% (inactive) | –
